Shown is part of a subset that was picked to be rich in hits.
Imprint erasure – qHTS Assay for Compounds that Induce Erasure of Genomic Imprints | mouse ES Peg3-LacZ reporter, beta-gal luminescence, 40 h | Potency, µM (highest dose often 60.7 µM), for inactives: at the top dose activity change, positive = activation, actives largely listed as activators | 0.02% of 110,000 active | AID 1948, 2009
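Readout: BetaGlo luminescence (5 min, room temp) for LacZ from the normally silent maternal Peg3 allele in female Peg3LacZ-Neo ES cells. Cells 300/well, 40 h, 37C, 5% CO2. Data normalized per plate to negative controls.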
TSHR agonist – qHTS Assay for Agonists of the Thyroid Stimulating Hormone Receptor | Thyrotropin receptor (Homo sapiens), P16473 | HEK293-CNG-TSHR cells (CNG channel as cAMP sensor), membrane potential dye, cAMP | Potency, µM (top dose mostly 57.1 µM), for the others: at the top dose activation, hits mostly activators | 0.48% of 73,000 active | AID 926, 2007; active = well fitted activation curve with a large enough effect in the main read-out, with a control signal flat, not every such curve was filed as active; inconclusive = small, poorly fitted or top-dose-only effect, or a change in a side signal; inactive = no such curve, though single readings can be large or run the other way; % of control where 0% means no effect;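 note: the control signal comes from parental cells without the receptor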
Target sequence (P16473 whole entry, looked up): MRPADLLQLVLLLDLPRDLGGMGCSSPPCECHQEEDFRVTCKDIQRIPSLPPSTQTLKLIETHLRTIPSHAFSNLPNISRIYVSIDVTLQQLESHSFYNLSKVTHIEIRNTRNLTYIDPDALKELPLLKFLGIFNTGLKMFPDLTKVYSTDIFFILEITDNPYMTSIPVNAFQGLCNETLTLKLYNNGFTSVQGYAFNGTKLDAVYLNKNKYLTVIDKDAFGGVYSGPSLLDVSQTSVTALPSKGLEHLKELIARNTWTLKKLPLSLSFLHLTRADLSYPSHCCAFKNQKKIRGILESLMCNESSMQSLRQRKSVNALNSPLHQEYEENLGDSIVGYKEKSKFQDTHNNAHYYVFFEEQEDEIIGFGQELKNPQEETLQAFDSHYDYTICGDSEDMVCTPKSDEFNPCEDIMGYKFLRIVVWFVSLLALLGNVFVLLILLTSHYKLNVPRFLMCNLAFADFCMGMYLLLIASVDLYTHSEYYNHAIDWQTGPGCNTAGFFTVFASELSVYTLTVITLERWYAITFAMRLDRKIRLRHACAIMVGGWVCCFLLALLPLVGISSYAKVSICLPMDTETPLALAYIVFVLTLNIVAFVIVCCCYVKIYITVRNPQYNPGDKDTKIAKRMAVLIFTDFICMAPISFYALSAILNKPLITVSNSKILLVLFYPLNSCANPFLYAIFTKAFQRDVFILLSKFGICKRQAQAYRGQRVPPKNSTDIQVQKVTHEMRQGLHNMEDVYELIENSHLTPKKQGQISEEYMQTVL
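cAMP rise detected as CNG-channel membrane depolarization by fluorescent dye (emission 590 nm), 30 min after compound, following 60 min dye loading containing 100 uM RO 20-1724 at room temperature. Cells: TSHR/CNG HEK 293, with parental CNG HEK 293 as control.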
HEK293 cAMP ctrl – qHTS Assay for Agonists of the Thyroid Stimulating Hormone Receptor: Activators of Intracellular cAMP Concentrations in Parental HEK 293; parental HEK293 CNG cAMP sensor, membrane potential fluorescence; Potency, µM (top dose mostly 57.1 µM), for the others: top-dose activation, usual class: activators; 2.5% of 73,000 active; note: % of control where 0% means no effect; nearly all actives have a fitted effect of over 55% in size
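Parental HEK 293 cells stably expressing a cAMP-gated CNG channel were loaded with membrane potential dye containing 100 uM RO 20-1724 for 60 min. Compound added for 30 min; depolarization read as fluorescence intensity at 590 nm.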
Numbers without * were called inactive; [ ] = dose if it differs, or a comment. Unless noted, calls come from the whole dose curve; as a rule, active = well fitted activation curve with a large enough effect; inconclusive = small, poorly fitted or top-dose-only effect; inactive = no such curve, though single readings can be large or run the other way. Potency is the fitted concentration of half-maximal effect.

`CCc1nc(N2CCCC(C)C2)c2oc3ccccc3c2n1` (centres undefined) gave Imprint erasure -10.7%, TSHR agonist inconclusive and HEK293 cAMP ctrl 15.8µM*.
`CCOC(=O)CC(NS(=O)(=O)c1cc(-c2cc(C)no2)ccc1C)c1ccc(C)cc1` (centres undefined) gave Imprint erasure 13.8%[10.9 µM].
For OCC1O[C@@H](OC2C(O)C(CO)O[C@@]2(CO)O[C@@H]2OC(CO)C(O)C(O)C2O)C(O)C(O)C1O (some centres undefined) the results were Imprint erasure 5.7%.
For Cc1ccc(NC(=O)CC2Oc3ccccc3NC2=O)cc1C (centres undefined) the results were Imprint erasure 25.7%[10.9 µM].
CCc1nc(NC(C)C)c2oc3ccccc3c2n1 was read as Imprint erasure -23.4% and HEK293 cAMP ctrl 24.1%.
Screening CCOc1ccccc1CN(CCc1ccc2c(c1)OCO2)Cc1cc(OC)c(OC)cc1OC returned Imprint erasure -11.5%[10.9 µM].
Screening CCCC(c1nnnn1C1CCCCC1)N1CCN(C2CCCC2)CC1 (centres undefined) returned Imprint erasure -1.7%, TSHR agonist inconclusive and HEK293 cAMP ctrl 15.8µM*.
`O=C1Nc2ccccc2C1(O)Cc1ccncc1` (centres undefined) gave Imprint erasure 26.5%, TSHR agonist -2.0% and HEK293 cAMP ctrl 5.4%.
`C[C@H]1CC(C)(C)C[C@@](OCCN2CCCCC2)(c2ccccc2)C1` gave Imprint erasure -11.2%[10.9 µM], TSHR agonist inconclusive and HEK293 cAMP ctrl 5.01µM*.
For CCC(C)(C)NC(=O)C(c1ccncc1)N(Cc1cccs1)C(=O)Cn1nnc2ccccc21 (centres undefined) the results were Imprint erasure 2.5%, TSHR agonist inconclusive and HEK293 cAMP ctrl 20µM*.
CC(C)(C)NC(=O)NC(=O)COC(=O)COc1ccc2c(c1)CCC2 was read as Imprint erasure -10.8%, TSHR agonist 4.6% and HEK293 cAMP ctrl 16.9%.
For C#CCNc1nc(C)nc2c1nnn2Cc1ccccc1F the results were Imprint erasure -0.9%, TSHR agonist 0.8% and HEK293 cAMP ctrl 25.3%.
O=C(Nc1ccc(N2CCOCC2)c(Cl)c1)c1ccco1 was read as Imprint erasure -35.3%, TSHR agonist 0.4% and HEK293 cAMP ctrl 2.2%.
Screening O=C1Nc2ccc(S(=O)(=O)N3CCCCCC3)c3cccc1c23 returned Imprint erasure -16.4%, TSHR agonist inconclusive and HEK293 cAMP ctrl 31.6µM*.
Screening COc1ccccc1CNS(=O)(=O)c1ccc2[nH]c3c(c2c1)CCCCC3 returned Imprint erasure 9.3%[10.9 µM].
`CCC/C=C(\CCC)C(NS(=O)(=O)c1ccc(-c2ccccc2)cc1)c1ccc(C(=O)OC)cc1` (centres undefined) gave Imprint erasure -15.5%, TSHR agonist 1.6% and HEK293 cAMP ctrl 18.0%.
CCOC(=O)c1sc(NC(=O)c2c(C)noc2C)c(C(=O)OCC)c1C was read as Imprint erasure -12.7%, TSHR agonist 1.2% and HEK293 cAMP ctrl 7.0%.
CCn1c(CNc2ccc(Cl)cc2)nnc1SCC(=O)NCc1ccccc1 was read as Imprint erasure -4.5%, TSHR agonist -4.0%[11.4 µM] and HEK293 cAMP ctrl 0.0%.
`CCOc1ccccc1NC(=O)C(Cc1ccccc1)NS(=O)(=O)c1ccc(Br)s1` (centres undefined) gave Imprint erasure -8.6%[10.9 µM].
For COc1ccccc1CNc1nc(-c2ccccc2OC)nc2ccccc12 the results were Imprint erasure -8.9%, TSHR agonist 31.6µM* and HEK293 cAMP ctrl 19.5%.
For COc1cccc(CNC(=O)C2CCN(C(=O)c3sccc3-n3cccc3)CC2)c1 the results were Imprint erasure -7.3%[10.9 µM].
For O=c1cc(CSc2nnc(-c3ccccc3)o2)c2ccccc2[nH]1 the results were Imprint erasure -4.0%, TSHR agonist -3.2% and HEK293 cAMP ctrl 4.3%.
For NC(=Nc1ccccc1)NC(=O)c1nc(Cl)c(N)nc1N the results were Imprint erasure -35.6%, TSHR agonist 8.0% and HEK293 cAMP ctrl 6.8%.
`CCC(c1nnnn1CCc1ccccc1)N(Cc1ccco1)Cc1cc2cccc(C)c2[nH]c1=O` (centres undefined) gave Imprint erasure -17.7%, TSHR agonist inconclusive and HEK293 cAMP ctrl 15.8µM*.
Screening Cc1nn(-c2ccccc2)c2sc(C(=O)N(CC(=O)NC(C)(C)C)Cc3ccco3)cc12 returned Imprint erasure -24.5%, TSHR agonist inconclusive and HEK293 cAMP ctrl 15.8µM*.
For CN1CCc2cc(Cl)c(O)cc2C(c2ccccc2)C1 (centres undefined) the results were Imprint erasure -10.7%.
Screening O=C(CCC(=O)OCC(F)(F)C(F)F)Nc1ccc(Cl)cc1 returned Imprint erasure 1.8%, TSHR agonist inconclusive and HEK293 cAMP ctrl 31.6µM*.
`Cc1ccc(C(=O)OCc2nnc(-c3ccccc3)o2)o1` gave Imprint erasure 0.3%, TSHR agonist 4.2% and HEK293 cAMP ctrl 22.0%.
Screening COc1ccc2[nH]c(=O)c(C(c3nnnn3C(C)(C)C)N(Cc3ccco3)CC3CCCO3)cc2c1 (centres undefined) returned TSHR agonist inconclusive and HEK293 cAMP ctrl 15.8µM*.
`CCCCC1CCC(CCCC(C)CCC(=O)O)CC1` (centres undefined) gave Imprint erasure -14.8%[10.9 µM].
NC(=O)CSc1cn(CCNC(=O)c2cccs2)c2ccccc12 was read as Imprint erasure -22.7%, TSHR agonist 31.6µM* and HEK293 cAMP ctrl 7.9%.
For CCN(CC)S(=O)(=O)c1cccc(-c2nnc(SCCOc3ccccc3C)o2)c1 the results were Imprint erasure -21.0%, TSHR agonist inconclusive and HEK293 cAMP ctrl 15.8µM*.
O=C(CSc1nnc(-c2cnccn2)n1Cc1ccco1)c1ccc2ccccc2c1 was read as Imprint erasure -10.9%, TSHR agonist inconclusive and HEK293 cAMP ctrl inconclusive.
For CCc1ccccc1NC(=O)CSC1=C(C#N)C(c2ccc3c(c2)OCO3)C2=C(CCCC2=O)N1 (centres undefined) the results were Imprint erasure -10.8%, TSHR agonist 11.5% and HEK293 cAMP ctrl 8.1%.
For CCC(=O)Nc1ccccc1-c1nc2ccccc2n(Cc2cccc(Br)c2)c1=O the results were Imprint erasure -8.9%[10.9 µM].
`Cc1ccc(C)c(N2CCN(c3nc4ccccc4n4nnnc34)CC2)c1` gave Imprint erasure -6.1%[10.9 µM].
Screening O=C(CCCSc1nnc(-c2cccs2)n1CC1CCCO1)c1ccccc1 (centres undefined) returned Imprint erasure -15.8%, TSHR agonist inconclusive and HEK293 cAMP ctrl inconclusive.
Cc1c(C(=O)OCCN2CCCCC2)oc2ccccc12 was read as Imprint erasure -24.7% and HEK293 cAMP ctrl 26.8%.
`O=c1cc(-c2ccccc2)oc2cc(O[C@H]3O[C@H](CO)[C@@H](O)[C@H](O)[C@@H]3O)c(O)c(O)c12` gave TSHR agonist -0.2% and HEK293 cAMP ctrl -0.4%.
O=C(OCc1nnc(-c2ccccc2)o1)c1ccc2c(c1)OCCO2 was read as Imprint erasure -12.4%, TSHR agonist inconclusive and HEK293 cAMP ctrl 12.6µM*.
Screening O=C1Nc2ccc(S(=O)(=O)N3CCOCC3)c3cccc1c23 returned Imprint erasure -14.2%, TSHR agonist -7.1% and HEK293 cAMP ctrl -1.7%.
Screening COC(=O)[C@@]1(Cc2ccc(F)cc2)[C@H]2c3cc(C(=O)N(C)C)n(Cc4ccccn4)c3C[C@H]2CN1C(=O)c1ccccc1 returned Imprint erasure -7.8%, TSHR agonist inconclusive and HEK293 cAMP ctrl inconclusive.
For COC(=O)[C@@]1(Cc2ccc(OC)cc2)[C@H]2c3cc(C(=O)N(C)C)n(CCO)c3C[C@H]2CN1C(=O)c1ccccc1 the results were Imprint erasure -10.3%, TSHR agonist 18.0% and HEK293 cAMP ctrl 3.3%.
O=c1c2cnn(-c3ccccc3)c2nc(-c2ccco2)n1-c1ccccc1 was read as Imprint erasure -16.1%, TSHR agonist inconclusive and HEK293 cAMP ctrl 20µM*.
`Cc1cc(C)nc(-n2nc(C)cc2NC(=O)CN2CCc3ccccc3C2)n1` gave Imprint erasure 5.4%, TSHR agonist inconclusive and HEK293 cAMP ctrl 25.1µM*.

Assay outcomes from PubChem BioAssay.
